# Experimental data as given in the supplement of paper PMC8183993.
# Several values for one entry are separate records, joined by “and”; a condition that tells them apart may be missing. Equal values may be shown once. Where a name gives a salt, the structure may show the parent alone. ± gives the standard deviation of the averaged measurements. Whole data set: some 3,200 compounds, median “nuclei count (viability) relative to DMSO” near 99, cut for the lowest 2% near 16. Many of the other results were omitted from the sample, so the lowest values are more common in it than they were.
# Test system: U2OS
# Experiment: nuclei count (viability) relative to DMSO (% of DMSO); higher = more viable cells
# Conditions: 10 µM; 24 h
# Description: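 Primary image-based screen in U2OS cells: compounds at 10 uM for 24 h, then a 1 h o-propargyl-puromycin (OPP) pulse, click labelling, and high-throughput microscopy. Mean cytoplasmic OPP intensity and nuclei count were normalised to DMSO wells within each plate (DMSO = 100) and averaged over triplicate plates.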
row,SMILES,nuclei count
1,CCNC(=O)Nc1ccc(-c2nc3c(c(N4CCOC[C@@H]4C)n2)CCN(C2COC2)C3)cc1,75.4 ± 5.5
2,O=C(O)[C@]1(Cc2cccc(Nc3nccs3)n2)CC[C@@H](Oc2cccc(Cl)c2F)CC1,77.7 ± 2.7
3,CC(C1=C(CCN(C)C)Cc2ccccc21)c1ccccn1 (stereo in doubt) [(S)-(+)-Dimethindene maleate],101
4,CCNC(=O)c1cc2c(-c3cc(OCCN4CCCC4)c(Cl)cc3Cl)nc(N)nc2s1,67
5,NC(=O)N1c2ccccc2CC(O)c2ccccc21 (stereo unspecified) [Licarbazepine],104
6,CCNc1nc(Nc2cc(F)c(C(=O)N3CCOCC3)cc2OC)ncc1C(F)(F)F,96.2
7,COc1ccc(-n2[nH]c3c4c(ncc3c2=O)CCCCC4)cc1,99.9
8,O=C(O)c1cc(O)ccc1O [Gentisic acid],103
9,COc1ccc2[nH]c(-c3ccccc3)c(CCNC(C)=O)c2c1 [2-Phenylmelatonin],84.5
10,N[C@@H](CSC(c1ccccc1)(c1ccccc1)c1ccccc1)C(=O)O [S-Trityl-L-cysteine],95
11,CS(=O)(=O)c1cccc(CNc2nc(Nc3ccc4c(c3)CCC(=O)N4)ncc2C(F)(F)F)c1,45.9 ± 3.2
12,CNC(=O)c1nn(C)c2c1C(C)(C)Cc1cnc(Nc3ccc(N4CCN(C)CC4)cc3)nc1-2,54.8 and 36.4
13,Cc1cnc(Nc2ccc(OCCN3CCCC3)cc2)nc1Nc1cccc(S(=O)(=O)NC(C)(C)C)c1,7.48 and 5.57
14,C=CCn1c(=O)c2cnc(Nc3ccc(N4CCN(C)CC4)cc3)nc2n1-c1cccc(C(C)(C)O)n1,25.1
15,Cc1cnc(Nc2ccc(N3CCN(C)CC3)cc2)nc1Nc1cccc(S(=O)(=O)NC(C)(C)C)c1,5.44
16,C=CC(=O)Nc1cccc(Nc2nc(Nc3ccc(OCCOC)cc3)ncc2F)c1,34.7
17,Oc1cc2c(cc1O)[C@@H]1c3ccc(O)c(O)c3OC[C@]1(O)C2 [Hematoxylin (Hydroxybrazilin)],86
18,Cc1nn(C)c2nc(NNC(=O)Nc3cc(Cl)nc(Cl)c3)cc(C(C)C)c12,106
19,COC(=O)C1=C(C)NC(C)=C([N+](=O)[O-])[C@H]1c1ccccc1C(F)(F)F,99.5
20,O=C(c1ccc(Cl)cc1Cl)n1nnc2ccccc21,83.2
21,COc1cc(OC)c(/C=C/S(=O)(=O)Cc2ccc(OC)c(NCC(=O)O)c2)c(OC)c1,16.3 ± 1.4
